Source: PubChem BioAssay (Tox21)
Records with an inconclusive call do not appear. Calls of active or inactive are those of the source. Unless noted, calls follow the shape of the dose curve; as a rule, active = well fitted curve in the direction sought with a large enough effect in the repeat runs; inconclusive = weak or mixed curves; inactive = flat fitted curve, though single readings scatter.

Test system: not listed separately
Experiment: qHTS assay to test for compound auto fluorescence at 460 nm (blue) in HepG2 cells (AID 720687)
Settings: autofluorescence 405/460 nm, 1 h; series mostly up to 91.3 µM; fluorescence, % of fluorescent control: at the top concentration
Outline: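 Blue-channel autofluorescence (Ex/Em 405/460 nm, triamterene-equivalent) was measured after 1 hr compound exposure at 37 C, 5% CO2. Cells were HepG2, plated overnight at 37 C in MEM plus 10% FBS.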
% is scaled to controls: 0 for no effect and ±100 for the full control effect.

SMILES	fluorescence, % of fluorescent control	outcome
CC(c1ccc(O)cc1)(c1ccc(O)cc1)c1ccc(O)cc1	-0.275% (inactive)	–
CC1CC(CC2CCC(N)C(C)C2)CCC1N (configuration not stated)	0.423% [at 95.7 µM] (inactive)	–
CCN(C)N=O	0.197% (inactive)	–
II	0.0105% (inactive)	–
CCCCNP(N)(N)=S	-0.124% (inactive)	–
c1ccc(C2CC2)c(OCC2=NCCN2)c1	-0.0013% [at 46 µM] (inactive)	–
CCOP(=S)(OCC)Oc1nc(Cl)c(Cl)cc1Cl	–	inactive
CCCCCCC#N	-0.03% (inactive)	–
Cn1sc(Cl)cc1=O	–	inactive
CCCCCCCCOC(=O)c1ccc(C(=O)OCCCCCCCC)c(C(=O)OCCCCCCCC)c1	0.0116% [at 95.7 µM] (inactive)	–
CCOc1nc(F)cc2nc(S(=O)(=O)Nc3c(Cl)cccc3Cl)nn12	0.485% (inactive)	–
Brc1ccc(Oc2ccccc2)cc1	–	inactive
Cc1ccc2ccccc2c1	0.0189% (inactive)	–
N#CCc1ccccc1	-0.258% [at 95.7 µM] (inactive)	–
CC/C(=N\OC/C=C/Cl)C1=C(O)CC(C2CCOCC2)CC1=O (configuration not stated)	0.0008% (inactive)	–
COC(=O)C(Cl)C(=O)OC	0.103% [at 46 µM] (inactive)	–
O=[N+]([O-])c1ccccc1CCl	0.0506% [at 95.7 µM] (inactive)	–
COc1cc(CC(C)N)cc2c1OCO2 (configuration not stated)	-0.266% [at 95.7 µM] (inactive)	–
Nc1nc(N)nc(N)n1	-0.0168% (inactive)	–
COCC(C)N(C(=O)CCl)c1c(C)csc1C (configuration not stated)	–	inactive
c1ccc(CN2CCNCC2)cc1	-0.0985% [at 203 µM] (inactive)	–
CCCCCCCCCC(=O)O[C@H]1CC[C@H]2[C@@H]3CCC4=CC(=O)CC[C@@H]4[C@H]3CC[C@]12C	0.141% [at 46 µM] (inactive)	–
C=CCC1([C@H](C)CCC)C(=O)NC(=O)NC1=O	0.0264% (inactive)	–
CCOP(=O)(OCC)SCCSCC	0.017% (inactive)	–
IC(I)=C(I)I	-0.0746% (inactive)	–
CN1C(=O)NC(=O)C(C)(C2=CCCCC2)C1=O (configuration not stated)	–	inactive

Molecular target: Glucocorticoid receptor (Homo sapiens) (UniProt P04150)
Experiment: qHTS assay to identify small molecule agonists of the glucocorticoid receptor (GR) signaling pathway (AID 720691; active = well fitted activation curve with a large enough effect in the signal ratio in the repeat runs, not every such curve was filed as active; the % refers to the signal ratio)
Settings: GR-bla HeLa, beta-lactamase reporter ratio, 18 h; series mostly up to 62.4 µM; activation: at the top concentration
Outline: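 A HeLa cervical cancer line expressing GR and a glucocorticoid response element-driven beta-lactamase gene is treated with compounds for 18 h; LiveBLAzer B/G FRET substrate is then applied and fluorescence read.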

Sequence of Glucocorticoid receptor (Homo sapiens) (P04150 whole entry, looked up): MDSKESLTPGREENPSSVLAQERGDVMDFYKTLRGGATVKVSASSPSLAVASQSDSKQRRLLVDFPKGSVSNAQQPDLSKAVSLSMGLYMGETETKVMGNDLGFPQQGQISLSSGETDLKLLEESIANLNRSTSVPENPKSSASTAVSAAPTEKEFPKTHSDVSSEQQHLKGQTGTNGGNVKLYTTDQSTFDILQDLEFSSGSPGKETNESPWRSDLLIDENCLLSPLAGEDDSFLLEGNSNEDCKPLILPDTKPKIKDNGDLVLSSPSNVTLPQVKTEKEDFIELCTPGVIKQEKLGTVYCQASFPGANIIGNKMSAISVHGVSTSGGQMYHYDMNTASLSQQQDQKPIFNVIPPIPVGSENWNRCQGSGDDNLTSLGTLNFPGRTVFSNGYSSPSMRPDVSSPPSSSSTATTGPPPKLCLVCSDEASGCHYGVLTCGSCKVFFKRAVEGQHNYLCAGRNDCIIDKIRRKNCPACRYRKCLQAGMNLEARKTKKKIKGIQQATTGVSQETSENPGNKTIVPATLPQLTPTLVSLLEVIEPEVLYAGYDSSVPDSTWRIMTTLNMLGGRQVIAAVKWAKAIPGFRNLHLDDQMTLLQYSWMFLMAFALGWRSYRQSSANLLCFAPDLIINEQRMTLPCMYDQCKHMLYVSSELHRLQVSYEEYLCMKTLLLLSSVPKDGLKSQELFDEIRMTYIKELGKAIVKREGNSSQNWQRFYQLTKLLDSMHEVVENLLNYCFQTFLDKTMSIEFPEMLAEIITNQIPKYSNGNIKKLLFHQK

SMILES	activation	outcome
C=CC(C)=O	-1.34% (inactive)	–
CCOP(=S)(OCC)Oc1nc(Cl)c(Cl)cc1Cl	–	inactive
Cn1sc(Cl)cc1=O	0.801% (inactive)	–
CCCCCCCCOC(=O)c1ccc(C(=O)OCCCCCCCC)c(C(=O)OCCCCCCCC)c1	-1.23% [at 79.2 µM] (inactive)	–
CCOc1nc(F)cc2nc(S(=O)(=O)Nc3c(Cl)cccc3Cl)nn12	-2.91% (inactive)	–
CCBr	3.24% [at 79.2 µM] (inactive)	–
Brc1ccc(Oc2ccccc2)cc1	–	inactive
CC/C(=N\OC/C=C/Cl)C1=C(O)CC(C2CCOCC2)CC1=O (configuration not stated)	1.74% (inactive)	–
N#Cc1cc(I)c(O)c(I)c1	-5.92% (inactive)	–
COC(=O)C(Cl)C(=O)OC	-2.87% (inactive)	–
O=[N+]([O-])c1ccccc1CCl	-0.868% [at 79.2 µM] (inactive)	–
COc1cc(CC(C)N)cc2c1OCO2 (configuration not stated)	-0.897% [at 79.2 µM] (inactive)	–
Nc1nc(=S)[nH][nH]1	0.0512% (inactive)	–
Nc1nc(N)nc(N)n1	-0.57% [at 79.2 µM] (inactive)	–
C=CCC1([C@H](C)CCC)C(=O)NC(=O)NC1=O	-3.35% (inactive)	–
Cc1cc(=O)[nH]o1	0.812% [at 79.2 µM] (inactive)	–
